The source made the active and inactive calls.
Tests used:
Albumin (Bos taurus) = Albumin (Bos taurus) (UniProt P02769); test: bovine serum albumin binders on microarray, profiling panel, artefact control for SMM control protein annotation, biochemical, small-molecule microarray, Alexa647 label, 635/667 nm fluorescence (AID 1118); conditions: BSA-A647 binding, fluorescence 635 nm, higher = more signal;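 also: score merges 667 nm emission intensity and signal-to-noise per printed compound spot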
[1] = small-molecule microarray binders of probe aXIP, primary screen, biochemical, NeuroSMM set, 635/667 nm fluorescence (AID 1119); conditions: higher = more signal, called active from +8 up or from −8 down;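 also: probe is the protein aXip251-270 applied at 1 µg/mL to compound-printed slides; binding of probe to printed compounds measured as 667 nm fluorescence plus signal to noise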
[2] = small-molecule binders of probe aNOTCH3, primary screen, biochemical, small-molecule microarray, 635/667 nm fluorescence (AID 1120); conditions: higher = more signal;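 also: probe is a biotin-tagged antibody raised against NOTCH3 rather than NOTCH3 protein; score merges spot fluorescence near 667 nm with spot signal to noise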
[3] = small-molecule binders of probe aNOTCH2, primary screen, biochemical, small-molecule microarray, 635/667 nm fluorescence (AID 1121); conditions: higher = more signal;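 also: score merges feature fluorescence read at 667 nm with its signal to noise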
[4] = molecular target: Carbonic anhydrase 2 (Homo sapiens) (UniProt P00918); test: CAII small-molecule binders, profiling panel, biochemical, small-molecule microarray, Alexa647-labelled CAII (AID 1122); conditions: CAII-A647 binding fluorescence, higher = more signal
[5] = COS7 lysate on small-molecule microarray, probe aHis, 635 nm (AID 1123); conditions: COS7 cell lysate, fluorescence, higher = more signal;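 also: z-score combines 667nm fluorescence intensity with signal-to-noise per printed compound spot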
[6] = compound binding in COS7 lysate, probe aLAP1, primary screen, cell lysate, small-molecule microarray (AID 1124); conditions: probe aLAP1, fluorescence, higher = more signal;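 also: lysate comes from COS7 cells expressing LAP1 and is applied at 0.3 µg/mL; score merges spot fluorescence near 667 nm with signal-to-noise over triplicate slides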
Sam68 (KHDRBS1) = test: Sam68 small-molecule binders, primary screen, biochemical, small-molecule microarray, 635 nm fluorescence (AID 1125); conditions: small-molecule microarray binding, higher = more signal;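 also: score merges 667 nm channel intensity with signal to noise over triplicate slides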
[7] = system: Chordin-like protein 2 (CHRDL2); test: CHRDL2 small-molecule binders, primary screen, biochemical, small-molecule microarray, 635 nm fluorescence (AID 1126); conditions: small-molecule microarray binding, fluorescence 635 nm; higher = more signal;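 also: printed compound slides probed with Chrdl2 protein at 4 µg/mL for 1 h at 4 C; score merges 667 nm emission intensity with signal to noise over three replicate slides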
[8] = molecular target: Concanavalin-A (Canavalia ensiformis) (UniProt P02866); test: ConA small-molecule binders, primary screen, artefact control for SMM control protein annotation, biochemical, small-molecule microarray, Alexa647 label, 635 nm (AID 1127); conditions: ConA-A647 binding fluorescence, higher = more signal;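 also: z combines 667 nm emission intensity with signal-to-noise across three replicate slides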
Concanavalin-A (Canavalia ensiformis), sequence (P02866 whole entry, looked up): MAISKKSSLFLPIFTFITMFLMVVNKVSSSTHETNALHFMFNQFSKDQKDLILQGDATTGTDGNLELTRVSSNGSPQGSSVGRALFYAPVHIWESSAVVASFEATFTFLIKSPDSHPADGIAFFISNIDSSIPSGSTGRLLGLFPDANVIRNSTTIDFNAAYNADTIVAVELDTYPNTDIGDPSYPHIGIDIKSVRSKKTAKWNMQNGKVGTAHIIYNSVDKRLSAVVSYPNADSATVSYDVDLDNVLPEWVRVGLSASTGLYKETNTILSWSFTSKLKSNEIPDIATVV

[9] = anti-His antibody binders, primary screen, artefact control for SMM control protein annotation, biochemical, small-molecule microarray, 635 nm fluorescence (AID 1128); conditions: anti-His Alexa647 antibody binding, higher = more signal;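 also: score merges feature fluorescence with signal-to-noise for each printed compound spot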
[10] = system: Human papillomavirus type 1a E7 protein (residues 1-88); test: HPV1a E7 small-molecule binders, primary screen, biochemical, small-molecule microarray, residues 1-88, 635 nm (AID 1129); conditions: small-molecule microarray binding, fluorescence 635 nm; higher = more signal
[11] = molecular target: Focal adhesion kinase 1 (Homo sapiens) (UniProt Q05397); test: small-molecule microarray binders of FAK, primary screen, biochemical, 635/667 nm fluorescence, BSA, DTT (AID 1130); conditions: PTK2 binding, 635 nm fluorescence, higher = more signal;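 also: composite of spot emission at 667 nm and signal to noise over triplicate slides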
Focal adhesion kinase 1 (Homo sapiens), sequence (Q05397 whole entry, looked up): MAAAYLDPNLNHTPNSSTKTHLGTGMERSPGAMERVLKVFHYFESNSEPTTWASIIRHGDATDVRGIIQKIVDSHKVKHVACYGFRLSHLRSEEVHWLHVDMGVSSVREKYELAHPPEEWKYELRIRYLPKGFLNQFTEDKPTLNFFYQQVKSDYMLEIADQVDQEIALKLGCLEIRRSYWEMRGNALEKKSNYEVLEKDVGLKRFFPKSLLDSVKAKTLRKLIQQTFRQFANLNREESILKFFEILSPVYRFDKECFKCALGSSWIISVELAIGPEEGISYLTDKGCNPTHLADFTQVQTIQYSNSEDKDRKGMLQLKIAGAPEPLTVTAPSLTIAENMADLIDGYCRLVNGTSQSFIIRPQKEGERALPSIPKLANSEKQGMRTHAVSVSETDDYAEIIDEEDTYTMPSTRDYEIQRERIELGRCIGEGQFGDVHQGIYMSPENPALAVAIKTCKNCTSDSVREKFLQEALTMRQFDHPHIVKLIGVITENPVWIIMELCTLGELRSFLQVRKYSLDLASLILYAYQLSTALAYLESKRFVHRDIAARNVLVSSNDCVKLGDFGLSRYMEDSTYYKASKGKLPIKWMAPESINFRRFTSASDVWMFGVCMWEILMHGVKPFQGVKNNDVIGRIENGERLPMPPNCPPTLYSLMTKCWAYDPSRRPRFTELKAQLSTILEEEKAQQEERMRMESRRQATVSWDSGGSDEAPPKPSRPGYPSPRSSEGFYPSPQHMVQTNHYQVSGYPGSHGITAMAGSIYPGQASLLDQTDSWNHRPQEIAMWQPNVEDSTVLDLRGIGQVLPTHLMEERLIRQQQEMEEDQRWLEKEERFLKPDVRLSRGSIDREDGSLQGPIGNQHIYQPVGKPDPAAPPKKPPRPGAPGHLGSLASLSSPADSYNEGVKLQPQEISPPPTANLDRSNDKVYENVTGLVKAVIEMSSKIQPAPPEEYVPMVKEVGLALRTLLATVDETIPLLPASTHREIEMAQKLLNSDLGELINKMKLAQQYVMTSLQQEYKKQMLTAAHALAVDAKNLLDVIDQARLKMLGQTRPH

[12] = system: Fibrinogen (Alexa647-labelled); test: fibrinogen binders on compound microarrays, profiling panel, artefact control for SMM control-protein annotation, biochemical, small-molecule microarray, 635/667 nm fluorescence (AID 1131); conditions: fibrinogen-A647 binding fluorescence, higher = more signal;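 also: z-score merges 667 nm fluorescence with per-spot signal-to-noise over triplicate slides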
[13] = molecular target: Follistatin (Homo sapiens) (UniProt P19883); test: follistatin binders on small-molecule microarrays, primary screen, biochemical, small-molecule microarray, 635/667 nm fluorescence (AID 1132); conditions: FST binding, 635 nm fluorescence, higher = more signal
Follistatin (Homo sapiens), sequence (P19883 whole entry, looked up): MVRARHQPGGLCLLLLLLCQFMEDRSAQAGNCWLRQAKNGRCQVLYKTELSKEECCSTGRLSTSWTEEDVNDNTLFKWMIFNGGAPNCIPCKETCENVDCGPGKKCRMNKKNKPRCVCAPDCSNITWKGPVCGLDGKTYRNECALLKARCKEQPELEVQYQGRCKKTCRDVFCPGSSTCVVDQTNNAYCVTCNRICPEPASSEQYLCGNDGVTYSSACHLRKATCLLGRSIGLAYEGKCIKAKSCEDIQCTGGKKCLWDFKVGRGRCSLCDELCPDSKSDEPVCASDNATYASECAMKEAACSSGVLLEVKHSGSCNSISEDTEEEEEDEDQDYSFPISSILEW

[14] = molecular target: Fibroblast growth factor 2 (Homo sapiens) (UniProt P09038); test: FGF2 binders on small-molecule microarrays, primary screen, biochemical, small-molecule microarray, 635/667 nm fluorescence (AID 1133); conditions: small-molecule microarray binding, FGF2, fluorescence 635/667; higher = more signal
Fibroblast growth factor 2 (Homo sapiens), sequence (P09038 whole entry, looked up): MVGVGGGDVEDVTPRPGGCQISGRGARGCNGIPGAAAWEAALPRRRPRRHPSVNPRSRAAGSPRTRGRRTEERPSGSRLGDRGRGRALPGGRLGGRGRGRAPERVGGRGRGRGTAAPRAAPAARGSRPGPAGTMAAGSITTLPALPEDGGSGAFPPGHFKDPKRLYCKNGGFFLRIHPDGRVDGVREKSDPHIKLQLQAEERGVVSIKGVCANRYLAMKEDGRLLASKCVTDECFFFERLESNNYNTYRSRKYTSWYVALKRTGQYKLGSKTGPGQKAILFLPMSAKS

[15] = mitochondrial membrane potential change in A549 cells, profiling panel, cell-based, JC-1 fluorescence, basal, 24 h, 100 nL (AID 1138); conditions: higher = more signal;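 also: A549 lung adenocarcinoma cells under basal conditions with no added stimulus; test concentration not given here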
Lefty1 = Lefty1 binders on small-molecule microarrays, primary screen, biochemical, small-molecule microarray, 635/667 nm fluorescence (AID 1139); conditions: small-molecule microarray binding, fluorescence 635/667; higher = more signal
[16] = system: wheat germ agglutinin (Triticum aestivum), Alexa647-labelled; test: wheat germ agglutinin binders on compound microarrays, profiling panel, artefact control for SMM control-protein annotation, biochemical, small-molecule microarray, 635/667 nm fluorescence (AID 1140); conditions: WGA-A647 binding, 635 nm fluorescence, higher = more signal;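 also: score merges 667 nm feature emission with signal to noise over triplicate slides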
[17] = molecular target: Luciferin 4-monooxygenase (Photinus pyralis) (UniProt P08659); test: firefly luciferase enzyme inhibitors, primary screen, biochemical, luminescence, purified enzyme, 2006 set (AID 1141); conditions: SteadyGlo luminescence, 30 min, higher = more signal, called active from +8 up or from −8 down;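 also: cell-free assay with purified firefly luciferase at 100 ng per well in PBS; test concentration not given here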
Luciferin 4-monooxygenase (Photinus pyralis), sequence (P08659 whole entry, looked up): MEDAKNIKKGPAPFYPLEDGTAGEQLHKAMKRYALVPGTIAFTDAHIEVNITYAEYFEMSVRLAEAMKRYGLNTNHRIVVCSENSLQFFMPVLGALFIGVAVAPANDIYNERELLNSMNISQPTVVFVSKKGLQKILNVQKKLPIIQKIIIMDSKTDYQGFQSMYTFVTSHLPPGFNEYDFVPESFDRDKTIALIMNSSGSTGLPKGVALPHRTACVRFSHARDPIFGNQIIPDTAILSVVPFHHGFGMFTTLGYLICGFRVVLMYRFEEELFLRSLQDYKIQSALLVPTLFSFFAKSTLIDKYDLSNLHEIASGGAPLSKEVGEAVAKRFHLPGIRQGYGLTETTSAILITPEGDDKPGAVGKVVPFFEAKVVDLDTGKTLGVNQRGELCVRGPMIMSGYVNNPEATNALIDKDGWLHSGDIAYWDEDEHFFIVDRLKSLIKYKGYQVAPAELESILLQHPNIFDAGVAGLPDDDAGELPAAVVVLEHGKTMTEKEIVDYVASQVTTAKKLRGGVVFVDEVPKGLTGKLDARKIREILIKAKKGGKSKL

Albumin (Bos taurus), sequence (P02769 whole entry, looked up): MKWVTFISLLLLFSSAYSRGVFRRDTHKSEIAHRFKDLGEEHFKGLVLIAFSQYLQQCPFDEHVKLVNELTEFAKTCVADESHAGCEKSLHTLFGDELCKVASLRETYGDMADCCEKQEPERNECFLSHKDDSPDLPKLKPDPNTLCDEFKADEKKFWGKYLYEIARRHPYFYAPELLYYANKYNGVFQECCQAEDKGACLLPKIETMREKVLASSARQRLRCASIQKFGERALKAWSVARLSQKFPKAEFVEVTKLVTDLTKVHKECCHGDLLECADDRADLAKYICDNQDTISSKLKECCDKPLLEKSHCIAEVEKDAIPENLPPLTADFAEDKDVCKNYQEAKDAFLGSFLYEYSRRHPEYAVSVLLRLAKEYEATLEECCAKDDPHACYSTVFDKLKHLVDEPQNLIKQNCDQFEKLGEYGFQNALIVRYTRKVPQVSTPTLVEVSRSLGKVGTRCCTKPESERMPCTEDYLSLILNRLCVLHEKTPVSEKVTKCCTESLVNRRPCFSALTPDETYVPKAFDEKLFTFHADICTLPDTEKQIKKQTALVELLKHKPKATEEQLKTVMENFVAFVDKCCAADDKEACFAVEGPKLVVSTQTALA

| Compound | composite z-score (Albumin (Bos taurus)) | composite Z-score [1] | composite z-score [2] | composite z-score [3] | composite z-score [4] | composite z-score [5] | composite z-score [6] | composite z-score (Sam68 (KHDRBS1)) | composite z-score [7] | composite z-score [8] | composite z-score [9] | composite z-score [10] | composite z-score [11] | composite z-score [12] | composite z-score [13] | composite z-score [14] | z-score [15] | composite z-score (Lefty1) | composite z-score [16] | z-score [17] |
| --- | --- | --- | --- | --- | --- | --- | --- | --- | --- | --- | --- | --- | --- | --- | --- | --- | --- | --- | --- | --- |
| COCCOC(=O)N1C(=O)[C@@]2(c3cc(C#Cc4ccc(OC)cc4)ccc31)[C@H](C(N)=O)[C@H]1C(=O)O[C@H](c3ccccc3)[C@H](c3ccccc3)N1[C@@H]2c1ccc(OCCO)cc1 | -0.884 | 0.393 (inactive) | 0.43 | -0.0984 | 0.332 | 1.79 | 0.52 | 1.3 | 0.714 | 0.921 | 1.71 | 1.21 | 0.398 | 0.898 | 1.28 | 1.55 | -1.96 | 0.997 | 0.695 | -0.297 (inactive) |
| CC1C=C(CCCO)C=C(C(=O)OCCS(C)(=O)=O)C(C(=O)OCCS(C)(=O)=O)=CN1Cc1cccc(OC(F)(F)F)c1 (stereo not given) | 1.03 | -0.115 (inactive) | 0.0929 | 0.0231 | 0.749 | 2.22 | 1.11 | 1.21 | -0.815 | 1.08 | 1 | 0.799 | -0.0696 | 1.02 | 0.0361 | -0.356 | 0.848 | -0.309 | 0.785 | -0.234 (inactive) |
| Cc1ccccc1C(O)C1C=CC2C(=O)N(Cc3ccccc3)C(=O)C2N1n1cnnc1 (stereo not given) | 0.756 | 0.358 (inactive) | 0.159 | -0.137 | 0.71 | 0.774 | -0.0065 | 1.01 | -0.317 | 0.71 | 1.54 | 1.05 | -0.0602 | 1.02 | 1.07 | 0.188 | -0.478 | 0.694 | 0.429 | 1.39 (inactive) |
| CCOC(=O)C[C@H]1[C@H](OC(=O)Cc2ccc3c(c2)OCO3)[C@@H](NC(=O)c2ccccc2)c2cc(OCCCO)ccc2N1C(=O)c1ccc2ccccc2n1 | 0.645 | 0.375 (inactive) | -0.226 | -0.147 | 0.08 | 0.526 | -0.145 | 0.679 | 0.127 | 1.1 | 0.0936 | 0.445 | -0.0584 | 0.204 | 0.166 | 0.77 | 0.925 | 0.447 | 0.473 | -1.43 (inactive) |
| CCOC(=O)C[C@H]1[C@H](OC(=O)Cc2ccc3c(c2)OCO3)[C@@H](NC(=O)c2ccccc2)c2cc(OCCCO)ccc2N1C(=O)c1ccccc1 | -0.359 | 0.713 (inactive) | -0.0573 | -0.121 | 0.0488 | 0.525 | 0.379 | 0.425 | 0.434 | 0.374 | -0.226 | 0.669 | -0.061 | 0.731 | 0.392 | 0.383 | 0.673 | 0.557 | 1.25 | -0.207 (inactive) |
| COCCOC(=O)N1C(=O)[C@@]2(c3cc(C#Cc4ccc(OC)cc4)ccc31)[C@H](C(=O)N1CCc3cc(OC)c(OC)cc3C1)[C@H]1C(=O)O[C@H](c3ccccc3)[C@H](c3ccccc3)N1[C@@H]2c1ccc(OCCO)cc1 | -0.121 | -0.527 (inactive) | 0.0271 | -0.149 | 0.22 | -0.0346 | 0.0459 | 1.23 | 0.598 | 1.09 | 0.839 | 1.13 | 0.5 | 0.195 | 1.19 | 1.3 | -1.79 | 0.88 | 0.596 | -1.23 (inactive) |
| CC(C)(C)OC(=O)CC[C@]1(C(=O)O)COC(c2ccc(OCCCO)cc2)=N1 | 0.374 | -0.0004 (inactive) | 0.102 | -0.0966 | 0.803 | 1.11 | -0.156 | -1.05 | -1.92 | 0.135 | 0.541 | -0.173 | -0.108 | 0.68 | -0.747 | -1.23 | 0.352 | -0.552 | 0.62 | -0.306 (inactive) |
| CCCC[C@@H](O)C1=C(COc2ccccc2)Cn2c(=O)n(-c3ccccc3)c(=O)n2[C@H]1CO | -0.0711 | -0.116 (inactive) | -0.187 | -0.148 | -0.0781 | 0.725 | 0.148 | -0.247 | 0.0826 | -0.494 | -0.265 | -0.476 | -0.103 | 0.729 | -0.28 | -0.242 | 0.363 | -0.193 | 0.31 | -1.79 (inactive) |
